{
  "source": "PubChem BioAssay (NCATS)",
  "note": "Results filed as inconclusive are left out. Values without a mark were called inactive. Activity calls are given as the source filed them. Calls follow the shape of the dose curve; as a rule, active = well fitted inhibition curve with a large enough effect; inconclusive = small, poorly fitted or top-dose-only effect; inactive = flat fitted curve, though single readings scatter. % is scaled to controls: 0 for no effect and ±100 for the full control effect.",
  "data": [
    {"tested_on": "MCC-26", "assay": "qHTS assay to identify novel small-molecules to repurpose for Merkel cell carcinoma treatment (AID 1296009); also: nearly all actives have a fitted effect of over 60% in size", "settings": "MCC and control cell lines, CellTiter-Glo viability, 72 h; series mostly up to 46 µM; activity change, negative = cytotoxicity: at the top concentration", "source_text": "MCC is a rare and aggressive neuroendocrine skin cancer with limited treatment options. Approximately 80% of MCCs have the Merkel cell polyomavirus (MCPyV) DNA integrated into the host genome (virus-positive: VP-MCC) and viral oncogenes drive oncogenesis. The remaining MCCs are virus-negative (VN-MCC) and are caused by UV mutagenesis. To identify novel treatments for VP-MCC and/or VN-MCC we screened three VP-MCC cell lines (WAGA, MKL-1, MKL-2), three VN-MCC cell lines (MCC-13, MCC-26, UISO), and four immortalized, non-transformed control cell lines (HaCaT, HEK293T, CRL7250, NIH-3T3) against ~2,400 compounds in the NCGC Pharmaceutical Collection (NPC) and ~1,900 compounds in the Mechanism Interrogation PlatE (MiPE). Using cell viability as a readout (CellTiter-Glo assay) we found both overlapping and distinct drugs that can be repurposed for the treatment of VP-MCC and VN-MCC.\nA high-throughput screen was conducted in 1536-well white flat bottom plates (Corning) on a Kalypsys robotic system. Cell lines WAGA, MKL-1, MKL-2, MCC-13, MCC-26, UISO, HaCaT, HEK293T, CRL7250, and NIH-3T3 were screened against 2 small molecule annotated drug libraries NPC and MIPE in dose response (8 and 11 pt. respectively) measuring cell viability after 72 hours of incubation. […] A 1,536 pintool (Kalypsys) was used to transfer 23 nL of compound in DMSO to the 1,536-well assay plates. After 72 hr incubation at 37 degree celsius, 2.5 uL of CellTiter-Glo (Promega) was dispensed into each well using a BiorapTR. Plates were incubated at room temperature for 10 min, transferred to a ViewLux (PerkinElmer) and the luminescence was recorded using an exposure time of 2 seconds. Relative luminescence units (RLUs) were normalized to in-plate controls (no cells as a positive (cytotoxicity) control, DMSO as negative control) and the normalized data was processed using NCATS in-house software.", "values": [
      {"smiles": "COP(=S)(OC)SCN1C(=O)c2ccccc2C1=O", "activity change, negative = cytotoxicity": "1.61%"},
      {"smiles": "C[C@]12CC[C@H]3[C@@H](CCC4=CC(=O)CC[C@@H]43)[C@@H]1CC[C@@H]2OC(=O)CCC1CCCCC1", "activity change, negative = cytotoxicity": "-9.08%"},
      {"smiles": "O=P1(N(CCCl)CCCl)NCCCO1", "note": "(stereo not given)", "Potency": "inactive"},
      {"smiles": "CC(NC(C)(C)C)C(=O)c1cccc(Cl)c1", "note": "(stereo not given)", "Potency": "inactive"},
      {"smiles": "NNc1ccccc1", "activity change, negative = cytotoxicity": "1.36%"},
      {"smiles": "CNC(C)(C)Cc1ccccc1", "activity change, negative = cytotoxicity": "0.36%"},
      {"smiles": "COC(=O)C(Cl)C(=O)OC", "activity change, negative = cytotoxicity": "-4.33%"},
      {"smiles": "COc1cccc([C@@]2(O)CCCC[C@@H]2CN(C)C)c1", "activity change, negative = cytotoxicity": "2.75%"},
      {"smiles": "O=C1OC(c2ccc(O)c(S(=O)(=O)O)c2)(c2ccc(O)c(S(=O)(=O)O)c2)c2c(Br)c(Br)c(Br)c(Br)c21", "activity change, negative = cytotoxicity": "3.91%"},
      {"smiles": "C=CCC1(C(C)CC)C(=O)NC(=O)NC1=O", "note": "(stereo not given)", "activity change, negative = cytotoxicity": "-3.03%"},
      {"smiles": "CNCC(=O)c1ccc(O)c(O)c1", "activity change, negative = cytotoxicity": "-1.74%"},
      {"smiles": "CN(C)CCc1c[nH]c2cccc(OP(=O)(O)O)c12", "activity change, negative = cytotoxicity": "-9.66% [at 92.7 µM]"},
      {"smiles": "O=c1oc2ccccc2c(O)c1Cc1c(O)c2ccccc2oc1=O", "activity change, negative = cytotoxicity": "-4.89%"},
      {"smiles": "CCCOC(=O)c1cncn1C(C)c1ccccc1", "note": "(stereo not given)", "activity change, negative = cytotoxicity": "5.71%"},
      {"smiles": "[N-]=[N+]=CC(=O)OC[C@H](N)C(=O)O", "activity change, negative = cytotoxicity": "-12.1%"},
      {"smiles": "CC(C)(C)NCC(O)c1cc(Cl)c(N)c(C(F)(F)F)c1", "note": "(stereo not given)", "activity change, negative = cytotoxicity": "0.877%"},
      {"smiles": "C#CC(O)(C=CCl)CC", "note": "(stereo not given)", "activity change, negative = cytotoxicity": "12.8%"},
      {"smiles": "C[C@]12CC[C@@H]3c4ccc(OC(=O)N(CCCl)CCCl)cc4CC[C@H]3[C@@H]1CC[C@@H]2O", "activity change, negative = cytotoxicity": "-5.79%"},
      {"smiles": "CC[N+]1(CC)CCC(OC(=O)C(O)(c2ccccc2)c2ccccc2)C1", "note": "(stereo not given)", "activity change, negative = cytotoxicity": "4%"},
      {"smiles": "O=c1c(C2CC(c3ccc(-c4ccc(Br)cc4)cc3)Cc3ccccc32)c(O)sc2ccccc12", "note": "(stereo not given)", "activity change, negative = cytotoxicity": "-13.4%"},
      {"smiles": "O=C(O)CCCc1ccc(N(CCCl)CCCl)cc1", "Potency": "inactive"},
      {"smiles": "CC(Cc1ccccc1)N(C)Cc1ccco1", "note": "(stereo not given)", "activity change, negative = cytotoxicity": "16.9%"},
      {"smiles": "C[C@]12CC[C@H]3[C@@H](CCC4=CC(=O)CC[C@@H]43)[C@@H]1CC[C@@H]2OC(=O)CCc1ccco1", "activity change, negative = cytotoxicity": "14.9%"},
      {"smiles": "CCOC(=O)CC(SP(=S)(OC)OC)C(=O)OCC", "note": "(stereo not given)", "Potency": "inactive"},
      {"smiles": "c1ccc(N2CCNCC2)cc1", "activity change, negative = cytotoxicity": "8.48%"},
      {"smiles": "CC(C)c1c(CN(C)C(C)Cc2ccccc2)n(C)n(-c2ccccc2)c1=O", "note": "(stereo not given)", "activity change, negative = cytotoxicity": "10.7%"},
      {"smiles": "CCCN(CCC)C(=O)Cc1c(-c2ccc(Cl)cc2)nc2ccc(Cl)cn12", "activity change, negative = cytotoxicity": "9.85%"},
      {"smiles": "CCOP(=S)(OCC)Oc1ccc2c(C)c(Cl)c(=O)oc2c1", "activity change, negative = cytotoxicity": "16.8%"},
      {"smiles": "c1ccc2c(c1)sc1ccccc12", "activity change, negative = cytotoxicity": "13.7%"},
      {"smiles": "Cc1ncsc1CCCl", "activity change, negative = cytotoxicity": "9.35%"},
      {"smiles": "COC(=O)[C@@H](N)CCCN/C(N)=N/[N+](=O)[O-]", "activity change, negative = cytotoxicity": "-4.21%"},
      {"smiles": "CC(C)c1cccc(C(C)C)c1O", "Potency": "inactive"},
      {"smiles": "CCN(CC)C(=O)[C@@H]1C=C2c3cccc4[nH]cc(c34)C[C@H]2N(C)C1", "activity change, negative = cytotoxicity": "-8.84% [at 155 µM]"},
      {"smiles": "CC(=O)C1CCOC1=O", "note": "(stereo not given)", "activity change, negative = cytotoxicity": "11.7%"},
      {"smiles": "COc1cc(CC(C)N)cc(OC)c1OC", "note": "(stereo not given)", "activity change, negative = cytotoxicity": "-14.9% [at 92.7 µM]"},
      {"smiles": "CCCCCCCCCC(=O)O[C@H]1CC[C@H]2[C@@H]3CCC4=CC(=O)CC[C@@H]4[C@H]3CC[C@]12C", "activity change, negative = cytotoxicity": "3%"},
      {"smiles": "CCC1(c2ccc(N)cc2)CCC(=O)NC1=O", "note": "(stereo not given)", "Potency": "inactive"},
      {"smiles": "CC(C)C[C@H](CN)CC(=O)O", "activity change, negative = cytotoxicity": "4.83%"},
      {"smiles": "NC(=O)c1cc([N+](=O)[O-])cc([N+](=O)[O-])c1", "activity change, negative = cytotoxicity": "4.74%"},
      {"smiles": "Nc1ccccc1C(=O)O", "activity change, negative = cytotoxicity": "8.08%"}
    ]}
  ]
}
